Most compounds without a hit are left out; they make up all but 1.2% or so of the library.
GSH fluor: compound fluoresces at 488/530 nm on GSH beads; GSH beads flow cytometry, compound fluorescence 488/530 nm; active compounds read high; fluorescence (KMESF) at 10 µM; hit rate 0.25% among 190,000; in the data active = fluorescence above about 89;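 note: glutathione beads carrying GST-tagged Bcl family fusion proteins plus one bare bead set; values are compound well signal with DMSO vehicle wells as background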
RGS8-Gao reg: modulates binding of RGS8 to human Galphao | P09471 | multiplexed bead flow cytometry; actives lie on both sides | response (percent of control binding), % at 10 µM | hit rate 0.34% among 220,000; in the data active = response below about 60% or above about 140%; inactive = in between;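 note: Galphao activated as the GDP aluminium fluoride complex binding bead-coupled RGS8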
Target sequence (P09471 whole entry, looked up): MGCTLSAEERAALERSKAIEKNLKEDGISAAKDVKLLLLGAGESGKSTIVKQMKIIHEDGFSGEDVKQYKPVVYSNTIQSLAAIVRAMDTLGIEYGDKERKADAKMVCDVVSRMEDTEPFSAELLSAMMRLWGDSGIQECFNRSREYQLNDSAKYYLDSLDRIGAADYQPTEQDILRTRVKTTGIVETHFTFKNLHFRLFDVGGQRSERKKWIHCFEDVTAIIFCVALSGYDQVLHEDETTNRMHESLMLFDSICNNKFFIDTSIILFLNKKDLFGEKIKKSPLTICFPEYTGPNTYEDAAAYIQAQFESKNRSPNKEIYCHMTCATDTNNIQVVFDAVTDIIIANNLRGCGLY
RGS4-Gao reg: modulates binding of RGS4 to human Galphao. AID 1415. P09471. Multiplexed bead flow cytometry; actives lie on both sides. hit rate 0.33% among 220,000. binding response (% of control), % at 10 µM; in the data active = binding response below about 49% or above about 150%; inactive = in between;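 note: fluorescent Galphao activated with aluminum fluoride binding bead-coupled RGS4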
Avidin fluor: compound fluoresces at 488/530 nm on avidin beads. hit rate 0.38% among 220,000. fluorescence (KMESF) at 10 µM. compound fluorescence 488/530 nm, flow cytometry; active compounds read high. AID 1775; in the data active = fluorescence above about 47
RGS7-Gao: regulators of human RGS7-Galphao interaction. Multiplexed bead flow cytometry, RGS7-Galphao binding; actives lie on both sides. binding response (% of control), % at 10 µM. P09471. AID 1439. hit rate 0.35% among 220,000; in the data active = binding response below about 49% or above about 150%; inconclusive = no clear call, values can overlap the other calls; inactive = in between;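 note: fluorescent Galphao held in activated GDP-AlF4 state binding bead-coupled RGS7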
RGS16-Gao: regulators of human RGS16-Galphao interaction; bead-based flow cytometry RGS16-Galphao binding, fluorescence; actives lie on both sides; binding response (% of control), % at 10 µM; hit rate 0.38% among 220,000; call rule not given here;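 note: Galphao activated by GDP with aluminum fluoride before binding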
Target sequence (O15492 whole entry, looked up): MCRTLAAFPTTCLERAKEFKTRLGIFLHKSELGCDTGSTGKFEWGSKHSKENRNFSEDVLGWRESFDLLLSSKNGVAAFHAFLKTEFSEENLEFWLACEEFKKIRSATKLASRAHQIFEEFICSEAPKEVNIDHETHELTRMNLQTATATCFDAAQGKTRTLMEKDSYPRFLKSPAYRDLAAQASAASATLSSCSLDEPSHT
Target sequence (P09471 whole entry, looked up): as the sequence (P09471 whole entry, looked up) above
* = called active by the depositor; [ ] = another dose, or the depositor's remark.

COc1ccc(/C=C(/C(=O)c2ccc(Cl)cc2Cl)n2cncn2)cc1 was read as GSH fluor 24, RGS8-Gao reg 101, RGS4-Gao reg 100, Avidin fluor 22, RGS7-Gao 104 and RGS16-Gao 101.
`O=C(CN1CCN(Cc2ccc(Cl)cc2)C1=O)NCCCN1CCN(c2ccc(F)cc2)CC1` gave GSH fluor 24, RGS8-Gao reg 95, RGS4-Gao reg 95, Avidin fluor 17, RGS7-Gao 97 and RGS16-Gao 97.
Screening CCCN1CCC(=NNC(=O)CSc2cc(C)c(Br)cc2C)CC1 returned GSH fluor 17, RGS8-Gao reg 99, RGS4-Gao reg 99, Avidin fluor 16, RGS7-Gao 101 and RGS16-Gao 101.
`Cc1cccc(Cn2c(=O)c3c(nc4n3CCN4Cc3ccco3)n(C)c2=O)c1` gave GSH fluor 23, RGS8-Gao reg 102, RGS4-Gao reg 101, Avidin fluor 56*, RGS7-Gao 110 and RGS16-Gao 102.
For CCOC(=O)CCn1nc(-c2ccc(Cl)cc2)cc1N the results were GSH fluor 36, RGS8-Gao reg 97, RGS4-Gao reg 100, Avidin fluor 48*, RGS7-Gao 107 and RGS16-Gao 99.
`CN1CCN(C(=O)C(C(=O)c2ccc(F)cc2)n2ccccc2=O)CC1` (configuration not stated) gave GSH fluor 35, RGS8-Gao reg 107, RGS4-Gao reg 108, Avidin fluor 59*, RGS7-Gao 116 and RGS16-Gao 113.
CCSc1nnc(NC(=O)c2ccc(C)o2)s1 was read as GSH fluor 17, RGS8-Gao reg 105, RGS4-Gao reg 103, Avidin fluor 48*, RGS7-Gao 105 and RGS16-Gao 105.
Screening CN(C)S(=O)(=O)c1cccc(NC(=O)COC(=O)CCOc2ccccc2)c1 returned GSH fluor 13, RGS8-Gao reg 97, RGS4-Gao reg 120, Avidin fluor 88*, RGS7-Gao inconclusive and RGS16-Gao 101.
`O=c1[nH]c2ccsc2c(=O)n1CCO` gave RGS8-Gao reg 92, RGS4-Gao reg 87, Avidin fluor 6, RGS7-Gao inconclusive and RGS16-Gao 85.
For NC(=O)CSc1nnc(-c2ccncc2)n1-c1ccc(Cl)cc1 the results were GSH fluor 23, RGS8-Gao reg 86, RGS4-Gao reg 90, Avidin fluor 5, RGS7-Gao 94 and RGS16-Gao 49.
`CC1=C(C(=O)OCC(C)C)C(c2cccc(F)c2)N2C(=O)C(C)SC2=N1` (configuration not stated) gave GSH fluor 12, RGS8-Gao reg 105, RGS4-Gao reg 102, Avidin fluor 10, RGS7-Gao 101 and RGS16-Gao 105.
`COC(=O)CSc1nsc(SCC(=O)OC)c1C#N` gave GSH fluor 10, RGS8-Gao reg 101, RGS4-Gao reg 102, Avidin fluor 52*, RGS7-Gao 109 and RGS16-Gao 102.
CC1=CCC(C(=O)O)C(C(=O)Nc2nc3ccc(S(C)(=O)=O)cc3s2)C1 (configuration not stated) was read as GSH fluor 92*, RGS8-Gao reg 100, RGS4-Gao reg 100, Avidin fluor 7, RGS7-Gao 100 and RGS16-Gao 100.
For Cc1cc(NC(=O)Nc2ccccc2F)ccc1Br the results were GSH fluor 22, RGS8-Gao reg 99, RGS4-Gao reg 105, Avidin fluor 6, RGS7-Gao 99 and RGS16-Gao 101.
Screening O=Cc1ccc(OCC(=O)N2CCOCC2)cc1 returned GSH fluor 10, RGS8-Gao reg 101, RGS4-Gao reg 102, Avidin fluor 14, RGS7-Gao 105 and RGS16-Gao 102.
For O=C(CSC1=NCCS1)N1CCOCC1 the results were GSH fluor 249*, RGS8-Gao reg 103, RGS4-Gao reg 101, Avidin fluor 8, RGS7-Gao 100 and RGS16-Gao 107.
`CC1Oc2ccccc2N(CC(=O)NCC2CCCO2)C1=O` (configuration not stated) gave GSH fluor 20, RGS8-Gao reg 102, RGS4-Gao reg 102, Avidin fluor 54*, RGS7-Gao 108 and RGS16-Gao 104.
For COc1ccc(C(=S)N2CCC(C(N)=O)CC2)cc1Br the results were GSH fluor 14, RGS8-Gao reg 99, RGS4-Gao reg 102, Avidin fluor 8, RGS7-Gao inconclusive and RGS16-Gao 97.
`CCn1c(N)c(C(=O)NC)sc1=S` gave GSH fluor 87*, RGS8-Gao reg 69, RGS4-Gao reg 99, Avidin fluor 8, RGS7-Gao 126 and RGS16-Gao 44.
Cc1cccc(-c2nc3ccccc3c(=O)n2NC(=O)c2ccc([N+](=O)[O-])c(C)c2)c1 was read as GSH fluor 19, RGS8-Gao reg 99, RGS4-Gao reg 107, Avidin fluor 73*, RGS7-Gao 147 and RGS16-Gao 102.
For COc1cc(C=O)ccc1OCC(=O)NC(C)(C)C the results were GSH fluor 20, RGS8-Gao reg 101, RGS4-Gao reg 102, Avidin fluor 6, RGS7-Gao 105 and RGS16-Gao 102.
Cc1ccc(-c2ccc(OCC(=O)N3CCOCC3)cc2)cc1 was read as GSH fluor 31, RGS8-Gao reg 106, RGS4-Gao reg 101, Avidin fluor 16, RGS7-Gao 104 and RGS16-Gao 103.
For Cc1cc(N2CCN(c3ccccc3)CC2)n2nnnc2n1 the results were GSH fluor 13, RGS8-Gao reg 102, RGS4-Gao reg 111, Avidin fluor 41, RGS7-Gao 105 and RGS16-Gao 111.
Screening Cc1cc(NC(=O)C2CC(=O)OC2c2ccccc2)no1 (configuration not stated) returned GSH fluor 29, RGS8-Gao reg 101, RGS4-Gao reg 96, Avidin fluor 13, RGS7-Gao 97 and RGS16-Gao 100.
`Cc1ccc(S(=O)(=O)NCCc2nnc3ccc(SCC(=O)Nc4nc(C)cs4)nn23)cc1` gave GSH fluor 8, RGS8-Gao reg 101, RGS4-Gao reg 102, Avidin fluor 4, RGS7-Gao 99 and RGS16-Gao 102.
`CCOC(=O)CSc1nc2ccccc2c(=O)n1C1CCCC1` gave GSH fluor 34, RGS8-Gao reg 103, RGS4-Gao reg 111, Avidin fluor 91*, RGS7-Gao 132 and RGS16-Gao 107.
`Cc1cc(Nc2ncc(Cl)cc2Cl)n(-c2ccccn2)n1` gave GSH fluor 268*, RGS8-Gao reg 107, RGS4-Gao reg 102, Avidin fluor 7, RGS7-Gao 100 and RGS16-Gao 118.
CCc1c(C)sc(NC(=O)c2cccs2)c1C(=O)OC(C)C was read as GSH fluor 28, RGS8-Gao reg 101, RGS4-Gao reg 100, Avidin fluor 11, RGS7-Gao 100 and RGS16-Gao 99.

Source: PubChem BioAssay (NMMLSC)
